Laboratory results from PubChem BioAssay AID686952 (The Scripps Research Institute Molecular Screening Center, 2013).
Screen size: about 3,200 compounds; about 2,600 (81%) were called active. So high a share suggests a set chosen from earlier hits. The list is a sample of the results. A number with no mark means an inactive call.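 Rule for the calls: active = activation above the all-compound mean plus 3 SD, ignoring values outside control-based bounds (cut at about 4.8% in these data); inactive = the rest.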

Assay: apparent activators from fluorescence artefacts, no enzyme – biochemical, fluorescence intensity, high throughput, artefact control for kallikrein-7 zymogen activator project (AID 686952);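 note: value is the 4 h activation minus the activation read at time zero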
Conditions: EDANS-DABCYL substrate fluorescence interference, 4 h, at 7 µM, hits give high values, solvent 0%, active enzyme control 100%

Row | SMILES | activation
1 | CCCCN(CCCC)CC(O)Cn1c2ccccc2c(=O)c2ccccc21 (stereo unspecified) | 16.2% (active)
2 | CCc1ccc(-c2cc(C(=O)NCc3ccco3)c3ccccc3n2)s1 | 73.9% (active)
3 | COC(=O)c1ccc(C2C3=C(Nc4nnnn42)c2ccccc2OC3)cc1 (stereo unspecified) | 4.8% (active)
4 | CCN1CCN(C(=O)Cn2nc(C)n3c(cc4c(OC)cccc43)c2=O)CC1 | 29.8% (active)
5 | O=C(/C=C/c1ccc2c(c1)OCCO2)c1ccc(O)cc1 | 3.03%
6 | NC(N)=Nc1nc(-c2ccccc2)c2cc(Cl)ccc2n1 | -2.58%
7 | Cc1cccc(C)c1NC(=O)C(c1ccccc1)N1CC(=O)Nc2ccccc21 (stereo unspecified) | 24.8% (active)
8 | Clc1ccc(-c2cccc3nccn23)cc1 | 11.3% (active)
9 | Cc1nn(-c2ccccc2)c(C)c1NC(=O)COC(=O)c1cc(Cl)ccc1O | 23.3% (active)
10 | CCOc1ccc(-n2c(SCC(=O)Nc3cc(C)c(NC(=O)c4ccccc4)cc3OC)nnc2-c2cccs2)cc1 | 19.4% (active)
11 | CN(C)Cc1c(O)ccc2c(=O)c(-c3ccccc3Cl)coc12 | 83.7% (active)
12 | O=c1c(-c2ccccc2)coc2c(CN3CCOCC3)c(O)ccc12 | 15.3% (active)
13 | COc1cccc(NC(=O)CN(C)C(=O)/C=C/c2cc(OC)ccc2OC)c1 | -114%
14 | CCCCc1cc(=O)oc2cc(C)cc(OCc3nn[nH]n3)c12 | 29.5% (active)
15 | COCCN(CCOC)c1nc(N)c2c(N)nc3c(c2c1C#N)CC(=O)N3Cc1ccc(Cl)cc1 | -34.7%
16 | COc1cc2c(cc1OC)CC1(CCCCC1)N=C2 | 44.6% (active)
17 | COc1ccc(C2=CC(c3cccc(OC)c3)n3nnnc3N2)cc1 (stereo unspecified) | -27.9%
18 | CCN(CC(=O)Nc1c(F)cccc1F)C(=O)c1ccc(-c2ccc(C(C)=O)cc2)o1 | -16.2%
19 | Cc1oc2nc(SCC(=O)Nc3ccc(S(N)(=O)=O)cc3)nc(NC(=O)c3ccccc3)c2c1C | 3.36%
20 | O=C(O)c1ccc2c3c(cccc13)C(=O)N(OS(=O)(=O)c1ccccc1)C2=O | 103% (active)
21 | CCOC(=O)NN1C(=O)c2ccccc2NC1c1cccc(O)c1 (stereo unspecified) | 20.4% (active)
22 | Cc1coc2c1c(C)cc1oc(=O)c(CC(=O)NCC(=O)N[C@H](C(=O)O)C(C)C)c(C)c12 | 34.8% (active)
23 | COC(=O)C1=NN(c2ccccc2)C2C(=O)N(c3ccccc3OC)C(=O)C12 (stereo unspecified) | 14.9% (active)
24 | CN(C(=O)c1cc2c(=O)n3ccccc3nc2s1)C1CCCCC1 | 23% (active)
25 | COC(=O)Cc1nc2c(N)nc(N)nc2[nH]c1=O | 16.8% (active)
26 | Cc1ccc(C2Nc3ccccc3C(=O)N2CCN2CCNC2=O)cc1 (stereo unspecified) | 19.4% (active)

Row | SMILES | activation
27 | CNC(=O)COC(=O)c1cc(-c2ccc(OC)cc2)nc2ccccc12 | 97.4% (active)
28 | CCCc1cc(=O)oc2c(C)c(O)c(CN3CCCCC3)cc12 | 68.1% (active)
29 | Nc1ccc2nn(-c3ccc(Cl)cc3)nc2c1 | 62.1% (active)
30 | CCOC(OCC)c1ccc(/C=C\c2nccc(N)n2)cc1 | -13.8%
31 | Cc1c(C)c2c(OCC(=O)NCCCO)cc3c(c2oc1=O)CCC(C)(C)O3 | 55.7% (active)
32 | Cc1ccc(-c2nn(-c3ccccc3)cc2/C=C/C(=O)Nc2cccc(S(N)(=O)=O)c2)cc1 | 251% (active)
33 | Cc1cc(=O)oc2c3c(cc(OCC(=O)NCCC(=O)N[C@@H](C)C(=O)O)c12)OC(C)(C)CC3 | 65.1% (active)
34 | CN(C(=O)c1ccccn1)c1nnc(-c2ccccn2)s1 | 85.1% (active)
35 | COc1ccc(CNC(=O)COC(=O)C2=Cc3ccccc3OC2)cc1 | 11.3% (active)
36 | CC1CCCN(C(=O)c2cc(-c3ccco3)nc3ccccc23)C1 (stereo unspecified) | 35.5% (active)
37 | CC(C)=NN1C(=O)c2ccccc2NC1(C)C | 24.5% (active)
38 | CN(C(=O)COc1ccccc1)c1nnc(-c2ccncc2)s1 | 107% (active)
39 | CN(CCc1ccccn1)S(=O)(=O)c1ccc2c3c(cccc13)C(=O)N2 | 71.8% (active)
40 | Cc1cc(C)c(C#N)c(SCC(=O)NN2CC(=O)N(c3ccccc3F)CC2=O)n1 | 58.1% (active)
41 | CCCCN(C)CCCNC(=O)c1cc(-c2cccs2)nc2ccccc12 | -40.9%
42 | COc1cc(/C=N\NC(=O)c2nonc2N)c(OC)cc1Br | 74% (active)
43 | CN(C)C(=O)c1coc2nc3ccccc3nc12 | 110% (active)
44 | O=C(NCCN1CCOCC1)c1cc(-c2cccs2)nc2ccccc12 | 31.9% (active)
45 | CC(C)Cc1nc(Nc2ccc(S(=O)(=O)N3CCCC3)cc2)c2nnn(Cc3ccccc3)c2n1 | 38.6% (active)
46 | CCN1CCCC1CNC(=O)c1cc2cc(OC)c(OC)cc2[nH]1 (stereo unspecified) | 22.6% (active)
47 | COc1cc(/C=C/C(=O)Nc2ccc(OC)c(S(=O)(=O)N3CCOCC3)c2)ccc1OCC#N | 93.1% (active)
48 | CCCCCn1c(=O)c(C(=O)OCC)c(Cl)c2ccccc21 | -2.49%
49 | CC(=O)NN1C(=O)c2ccccc2NC1c1ccccc1 (stereo unspecified) | 35.4% (active)
50 | CCN(CC)CCCNC(=O)c1cc2c(=O)[nH]c3ccc(C)cc3c2s1 | 12.5% (active)
51 | COc1ccc(CCNC(=O)Nc2ccc3c(c2)c(=O)n(C)n3C)cc1OC | 22.7% (active)
52 | Cc1cccn2c(=O)c3cc(C#N)c(=NC(=O)c4cccnc4)n(CC4CCCO4)c3nc12 (stereo unspecified) | -72.9%

Row | SMILES | activation
53 | CC(=O)Nc1nc(C)c(-c2csc(Nc3ccc(S(N)(=O)=O)cc3)n2)s1 | 46.5% (active)
54 | Cc1cc(N2CCOCC2)nc2ccc(NC(=S)N3CCN(Cc4ccccc4)CC3)cc12 | 12.7% (active)
55 | CC(=O)Nc1ccc(-c2cn3cccnc3n2)cc1 | 73.5% (active)
56 | CC(=O)Nc1ccc(S(=O)(=O)NCC(=O)OCc2cc(=O)oc3ccc4ccccc4c23)cc1 | 209% (active)
57 | CC(C)(C)C(=O)Nc1ccc(-c2cn3cccnc3n2)cc1 | 80.3% (active)
58 | O=C(Oc1c(-c2ccco2)oc2ccccc2c1=O)c1cccnc1 | 18.8% (active)
59 | COc1cccc2sc3cc(NCC[C@@H]4CCCN4C)ccc3c(=O)c12 | 38.3% (active)
60 | CC(=O)Nc1cc2ccc(OC(C)=O)cc2oc1=O | 127% (active)
61 | C=CCn1c(N)c(S(=O)(=O)c2cccs2)c2nc3ccccc3nc21 | -4.5%
62 | CCC(c1nnnn1Cc1ccco1)N(CCc1ccccc1)Cc1cc2ccc(OC)cc2[nH]c1=O (stereo unspecified) | 1.63%
63 | COc1ccc2nc(Nc3nc4cc5c(cc4s3)OCCO5)sc2c1 | -11.5%
64 | COc1cc(C(=O)N2C(=O)c3cccc(N)c3C2=O)cc(OC)c1OC | 122% (active)
65 | CNc1cncc(-c2ccc(NS(C)(=O)=O)cc2)n1 | 46.5% (active)
66 | CCNC(=S)Nc1ccc2c(c1)c(=O)n(C)n2Cc1ccc(Cl)cc1 | -1.33%
67 | N#CC1=C(N)Oc2c(sc3ccccc23)C1c1ccco1 (stereo unspecified) | -21.2%
68 | CCOc1ccccc1C1C(C(=O)OC)=CN(C)C=C1C(=O)OC | -18%
69 | O=C(O)c1ccc2c(c1)C(=O)N(c1ccc(/C=C/C(=O)c3ccccc3)cc1)C2=O | 722% (active)
70 | Cc1cc(S(=O)(=O)c2cc3ccc(O)c(C)c3oc2=O)ccc1F | 63.2% (active)
71 | COc1nc(N=C(N)N)nc2c(C)cccc12 | 20.6% (active)
72 | COC(=O)c1cc(N2CCNCC2)nc2ccccc12 | 33.6% (active)
73 | CCC1=C(C(=O)OC)C(c2cc(OC)ccc2OC)C(C#N)=C(N)O1 (stereo unspecified) | 32.6% (active)
74 | CCCn1c(=NC(C)=O)c(C(=O)OCC)cc2c(=O)n3ccccc3nc21 | 32.4% (active)
75 | O=C(Nc1nncs1)c1ccccc1NS(=O)(=O)c1cccs1 | 38.3% (active)
76 | CCCN(CC(=O)NC(=O)NC1CCCCC1)CC(=O)Nc1cc(Cl)ccc1Cl | 4.93% (active)
77 | COC(=O)c1cnn2c(C(F)(F)F)cc(-c3ccco3)nc12 | 35.9% (active)
78 | CCN1CCN(C(=O)c2cc3cc4ccc(OC)cc4nc3s2)CC1 | -12.4%

Row | SMILES | activation
79 | Cc1ccc2nc3c(cc(C(=O)NCCc4ccccc4)c(=N)n3CC3CCCO3)c(=O)n2c1 (stereo unspecified) | -37.3%
80 | Cc1cccn2c(=O)c3cc(C(=O)NCCN4CCOCC4)c(=N)n(Cc4cccnc4)c3nc12 | 18.1% (active)
81 | Nc1ccccc1-c1nc2ccncc2[nH]1 | 5.73% (active)
82 | CCOc1c2ccc(C(=O)NCc3ccc4c(c3)OCO4)cc2nn1C | 4.67% (active)
83 | COc1ccc2c(c1)CCc1cn3ncc(C#N)c3nc1-2 | -65.2%
84 | CCOC(=O)c1[nH]c2ccc(OC)cc2c1NC(=O)CCN1CCN(Cc2ccccc2)CC1 | -3.59%
85 | COCc1cc(=O)[nH]c2cc(NC(=O)C(F)(F)F)c(C)cc12 | 232% (active)
86 | CN1CCCc2cc(C#N)c(=O)[nH]c21 | 38.1% (active)
87 | c1ccc(-c2cn3cccnc3n2)cc1 | 72.3% (active)
88 | COc1ccc2oc(=O)c(C(=O)N3CCCC3)cc2c1 | 23.6% (active)
89 | Cc1nc2ccccc2cc1O | 4.33% (active)
90 | Cc1cc(C)c2nc3nc(C)cc(C)c3c(N)c2c1 | 70.4% (active)
91 | COc1ccc(-c2cn3cccnc3n2)cc1 | 79.8% (active)
92 | Cn1cccc1/C=N/NC(=O)CNc1cccc2ccccc12 | 1.38%
93 | FC(F)(F)Oc1ccc(-c2cn3cccnc3n2)cc1 | 36.4% (active)
94 | COCC(=O)Nc1nnc(COc2ccccc2)s1 | 1.67%
95 | Cc1nc2ccc(N)nc2nc1C | 59.7% (active)
96 | O=C(O)c1cccnc1Sc1ncnc2sc3c(c12)CCC3 | 15.9% (active)
97 | CCS(=O)(=O)Nc1cc(C(=O)OC)ccc1C(=O)OC | 8.19% (active)
98 | CCOc1ccc(N2C(=O)CC(N(O)c3ccccc3)C2=O)cc1 (stereo unspecified) | 188% (active)
99 | COc1cccc(OCc2cc(/C=N/NC(=O)c3nc(Cl)c(Cl)c(N)c3Cl)ccc2OC)c1 | 59.5% (active)
100 | CCOC(=O)C1=C(O)/C(=C/c2ccc(OCC(=O)Nc3ccc(C)cc3)cc2)N=C1C | 3.03%
101 | COC(=O)c1c(C)c(C)nc(N)c1C#N | 63.7% (active)
